PI5P4Ka inh = inhibitors of human PI5P4K alpha; P48426; PI5P4Kalpha enzyme, ADP-Glo luminescence, 60 min; stronger effect = lower value; max response, %; actives 1.2% (n = 330,000); active means max response of -50% or lower; inconclusive means between -30% and -50%; inactive means -30% or higher; further: value at the top dose of about 77 µM; on the % scale 0 is the no-effect control and ±100 the full control effect
Target sequence (P48426 whole entry, looked up): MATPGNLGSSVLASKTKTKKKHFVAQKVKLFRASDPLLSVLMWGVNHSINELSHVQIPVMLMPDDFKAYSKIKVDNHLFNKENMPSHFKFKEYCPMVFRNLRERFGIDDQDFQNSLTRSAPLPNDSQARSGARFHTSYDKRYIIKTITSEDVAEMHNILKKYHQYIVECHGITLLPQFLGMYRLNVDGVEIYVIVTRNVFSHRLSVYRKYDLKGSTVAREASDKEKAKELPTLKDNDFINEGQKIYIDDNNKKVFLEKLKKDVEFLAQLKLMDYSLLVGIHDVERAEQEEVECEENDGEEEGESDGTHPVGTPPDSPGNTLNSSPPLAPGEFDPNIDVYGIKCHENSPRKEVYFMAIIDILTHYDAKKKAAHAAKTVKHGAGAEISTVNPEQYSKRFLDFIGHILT
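Human PI5P4Kalpha with substrate in 0.038 M HEPES pH 7.4, 0.28 mM EGTA, 0.1% CHAPS, 5% DMSO; reaction started with 5 microM ATP (final), 60 min at room temperature. ADP formed read by ADP-Glo luminescence.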
GCN5L2 inh = blocks human GCN5L2 histone acetyltransferase | Q92830 | GCN5L2 HAT assay, ThioGlo1 CoA-SH fluorescence | Potency, µM (series often up to 58.9 µM), without a hit: at the top dose activity change, negative = inhibition, actives largely listed as inhibitors | actives 0.21% (n = 390,000); further: potency means the concentration at half of the fitted maximal effect; on the % scale 0 is the no-effect control and ±100 the full control effect
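GCN5L2 (20 nM) in 50mM HEPES pH 7.5, 0.1mM EDTA, 0.01% Tween-20 preincubated 15 min with compounds at room temperature. Reaction started with H3(1-25) 75uM, acetyl-CoA 70uM, ThioGlo1 50uM; CoA-thiol fluorescence (Ex340/Em540) read at 0 and 20 min.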
HP1b chromo inh = HP1-beta chromodomain-methylated histone interaction inhibition. P83916. AlphaScreen HP1-beta / biotin-H3K9me3 peptide binding. Potency, µM (highest dose often 114 µM), for inactives: at the top dose activity change, negative = inhibition, actives largely listed as inhibitors. actives 0.56% (n = 390,000). AID 540317; further: potency means the concentration at half of the fitted maximal effect; nearly all actives have a fitted effect of over 70% in size
Target sequence (P83916 whole entry, looked up): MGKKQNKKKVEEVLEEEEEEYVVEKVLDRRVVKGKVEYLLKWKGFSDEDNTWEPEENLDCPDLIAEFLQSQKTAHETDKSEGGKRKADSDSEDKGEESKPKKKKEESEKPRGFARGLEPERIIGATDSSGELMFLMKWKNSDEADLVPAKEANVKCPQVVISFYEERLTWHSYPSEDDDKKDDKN
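Compound inhibition of the preformed complex between 50 nM HP1-beta and 50 nM biotinylated H3K9me3 peptide was read by AlphaScreen. Buffer was PBS pH 7.4 with 0.01% Tween-20. Incubations ran 30 min at room temperature, with 10 ug/mL donor/acceptor beads.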
JMJD2A Tudor = inhibitors of human JMJD2A Tudor domain | Potency, µM (highest dose often 114 µM), for inactives: top-dose activity change, negative = inhibition, actives largely listed as inhibitors | AlphaScreen JMJD2A-Tudor / H3K4me3 peptide binding | O75164 | actives 4.4% (n = 390,000); further: potency means the concentration at half of the fitted maximal effect; on the % scale 0 is the no-effect control and ±100 the full control effect; nearly all actives have a fitted effect of over 50% in size
BAZ2B block = BAZ2B (human) inhibition; AlphaScreen BAZ2B-H3K14Ac peptide displacement; Potency, µM (titrated, usually from 114 µM), without a hit: at the top dose activity change, negative = inhibition, actives largely listed as inhibitors; actives 4.4% (n = 360,000); further: potency means the concentration at half of the fitted maximal effect; on the % scale 0 is the no-effect control and ±100 the full control effect; nearly all actives have a fitted effect of over 60% in size
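Multi-concentration screen (max 110 uM) measuring displacement of acetylated histone H3 peptide from BAZ2B by AlphaScreen, using 50 nM protein, 50 nM peptide and 10 ug/mL streptavidin donor plus Ni-chelate acceptor beads.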
PLK1 PBD block = PLK1 (human) polo-box domain binding inhibition; P53350; Plk1 PBD binding of FITC phosphopeptide, fluorescence polarization; Potency, µM, for the others: max response, negative = inhibition, actives largely listed as inhibitors; actives 2.8% (n = 360,000); further: potency means the concentration at half of the fitted maximal effect; series mostly up to about 57 µM; on the % scale 0 is the no-effect control and ±100 the full control effect; nearly all actives have a fitted effect of over 65% in size
* marks the source's active call; other numbers are inactive results; ? = inconclusive; . = no result shown; [ ] = another dose, or the depositor's remark. This is a sample that favours compounds with a hit; in the whole collection about 7% have one here. Unless noted, the call rests on the fitted dose curve; in most records, active means well fitted curve in the direction sought with a large enough effect; inconclusive means small, poorly fitted or top-dose-only effect, or another doubt; inactive means no such curve, though single readings can be large; an effect the other way counts as inactive or inconclusive.

SMILES	PI5P4Ka inh	GCN5L2 inh	HP1b chromo inh	JMJD2A Tudor	BAZ2B block	PLK1 PBD block
O=C(NC1CCCC1)C(c1ccccn1)N(C(=O)c1csnn1)C1CC1 (stereo unspecified)	.	-2%	-5%	?	-2%	-12%
Cc1cc(O)c(C=O)c2c1C(=O)Oc1c(C)c(O)c3c(c1O2)C(O)OC3=O (stereo unspecified)	.	35µM*	.	.	.	.
COc1ccc(CCN2C(=O)CC(C(N)=O)SC2=Nc2ccc(F)cc2)cc1OC (stereo unspecified)	-8	-3%	29%	-23%	-10%	-10%
O=C(NCCCN1CCc2ccccc2C1)C1CCN(S(=O)(=O)N2CCCC2)CC1	.	-3%	16%	-25%	50µM*	-5%
FC(F)(F)c1cccc(CN2CCSCC2)c1	0	-4%	?	22µM*	56µM*	-13%
C[C@H]1CN([C@@H](C)CO)S(=O)(=O)c2ccc(C#Cc3ccccn3)cc2O[C@@H]1CN(C)C(=O)C1CC1	2	.	.	.	.	-3%
CCCC(C(=O)NCC1CCCO1)N(Cc1ccco1)C(=O)CNS(=O)(=O)c1ccc(F)cc1 (stereo unspecified)	-29	3%	0%	-3%[11.4 µM]	-3%	15µM*
COc1cccc2c1C(=O)c1c(O)c3c(c(O)c1C2=O)C[C@](O)(C(=O)CO)C[C@H]3O[C@@H]1C[C@H](N)[C@H](O)[C@H](C)O1	.	-6%[21.4 µM]	.	.	.	.
CCN1CCN(CCC(=O)Nc2ccc(Br)cc2)CC1	4	16%	33%	-6%	3%	-15%
CCCN(C(=O)Cc1coc2cc(OC)ccc12)C1CCS(=O)(=O)C1 (stereo unspecified)	1	2%	-5%	-11%	.	-6%
C#CCOCCOCCOCCNc1nc(N2CCN(C(=O)[C@H]([C@@H](C)CC)n3cc(CCC(=O)O)nn3)CC2)nc(N2CCN(C(=O)[C@H](CCCCN)n3cc(CCC(=O)O)nn3)CC2)n1	8	.	15%	-21%	.	-8%
Cc1ccc(NC2=C(Cl)C(=O)OC2OC(=O)c2ccco2)cc1C (stereo unspecified)	10	-4%	30%	-9%	-4%	-11%
CCCCN(C(=O)Cn1ncc(Cl)c(Cl)c1=O)c1c(N)n(CC(C)C)c(=O)[nH]c1=O	-52*	?	-5%	-21%[11.4 µM]	-14%	?
COc1ccccc1CN1CCN(Cc2ccc3ccccc3c2)CC1	0	-6%	?	8.9µM*	22µM*	-7%
C/C(=N\NC(=O)c1ccc(Cn2cc(Br)cn2)o1)c1ccc(NC(=O)c2ccoc2C)cc1	-9	?	-5%	-31%	?	-4%
CCN1C(=O)/C(=C/c2nc3ccccc3c(=O)n2-c2ccc(C)cc2)c2ccccc21	-4	-2%	-8%	-19%	-32%	-8%
CCN(CC)C(=O)C1CCCN(Cc2ccccc2C(F)(F)F)C1 (stereo unspecified)	1	-13%	?	4.5µM*	79µM*	3%
COc1ccc(NCc2cc(=O)[nH]c3ccccc23)cc1	0	-22%	-13%	?	79µM*	-1%
COc1cc(C)c2c(c1C=O)Oc1c(c(C)c(O)c3c1C(O)OC3=O)OC2=O (stereo unspecified)	-64*	-24%	-35%	79µM*	79µM*	-24%
COC(=O)[C@@H](NS(=O)(=O)c1ccc(F)cc1Br)C(C)C	-4	.	.	.	.	-2%
COc1ccc(S(=O)(=O)N2CCN(c3ccc(C)cc3C)CC2)cc1OC	-1	-8%	1%	?	1%	24µM*
Cc1cc2cc(CNC(=S)Nc3ccc(OC(F)F)cc3)ccc2[nH]1	5	-4%	-15%	?	45µM*	-13%
Cc1cccc(OCCCCn2c(C3CC(=O)N(c4ccc(C)cc4C)C3)nc3ccccc32)c1 (stereo unspecified)	.	-16%	-1%	?	?	.
Cc1noc(NS(=O)(=O)c2ccc(NC(=O)CSc3nc4c(cc3C#N)CCCC4)cc2)c1C	1	-8%	39%	-12%	-9%	?
CN1CCN(C2CN(C3CCCC3)S(=O)(=O)C2)CC1 (stereo unspecified)	0	.	.	.	.	-10%
SMILES	PI5P4Ka inh	GCN5L2 inh	HP1b chromo inh	JMJD2A Tudor	BAZ2B block	PLK1 PBD block
COc1cc2nc(C3CCC3)n(NC(=O)C3CCC3)c(=O)c2cc1OC	-8	21%	-12%	?	6%	24µM*
Cc1cn([C@H]2C[C@H](O)[C@@H](CNC/C=C/c3ccccc3[N+](=O)[O-])O2)c(=O)[nH]c1=O	4	.	.	.	.	-12%
O=C1c2ccccc2C2=Nc3ccccc3SC(c3ccc(Cl)cc3)C12 (stereo unspecified)	0	-10%	?	?	10µM*	-17%
COc1cc2c(cc1OC)C(CSc1ccccc1C(=O)O)=NC(C)(C)C2	-2	-2%	-1%	?	79µM*	-11%
S=c1[nH]nc(-c2ccc(Cl)cc2Cl)n1-c1ccc2c(c1)OCCO2	-16	-3%	?	79µM*	-29%	27µM*
COc1ccc(CCNC(=S)N2CCN(S(=O)(=O)c3ccc(C)cc3)CC2)cc1	-4	-4%	6%	3%	10%	-25%
CS(=O)(=O)Nc1nnc(C2CCCC2)s1	-18	26%	-5%	-36%	-24%	19µM*
CCCOc1ccc(/C=N/Nc2ccccc2[N+](=O)[O-])c(OCCC)c1	1	-11%	22µM*	14µM*	2.5µM*	-2%
CCc1ccc(Cc2cnc(NC(=O)c3ccc4c(c3)CC(c3ccccc3)OC4=O)s2)cc1 (stereo unspecified)	.	0%	25%	-7%	-4%	.
O=C(NCC(c1cccnc1)N1CCc2ccccc21)c1ccc(F)c(F)c1 (stereo unspecified)	.	-14%	29%	-11%	0%	.
Nn1c(SCc2ccccc2)nnc1-c1ccccn1	0	36%	40%	6%	14µM*	0%
CCOCCCN1C(=O)c2ccccc2CC1(C)C(=O)NC1CCCCC1 (stereo unspecified)	.	-5%	34%	-9%	1%	.
Cc1ccc(S(=O)(=O)N(CC(=O)Nc2ccccc2C(=O)O)c2cccc(Cl)c2C)cc1	?	-23%	11%	-26%	-23%	30µM*
CCOc1ccc(NC(=S)N(CCN2CCOCC2)Cc2ccc3c(c2)CCCN3CC)cc1	-3	-8%	?	35µM*	11µM*	-1%
CCOc1ccc2nc(N(Cc3ccccc3)C(=O)CCNC(C)=O)sc2c1	5	-8%	14%	-22%	-31%	-1%
Cc1ccc(-c2noc(-c3cccnc3NCc3ccc(Cl)cc3)n2)cc1	.	-5%	59%	-5%	1%	.
COc1ccccc1C(=O)Nc1nc2ccccc2[nH]1	?	-10%	-17%[57 µM]	?	5%	21µM*
CCOC(=O)[C@]12CCCC=C1N(CCc1ccc(OC)c(OC)c1)C(=O)[C@H](CC(=O)NCCCCc1ccccc1)C2	12	.	.	.	.	-2%
Cn1c(/C=C/c2ccccc2)nc2ccccc21	?	-5%	53%	33%	14%	-3%
CCC(C)c1ccc(OCc2ccc(C(=O)O)o2)cc1 (stereo unspecified)	2	-1%	19%	-13%	1%	2%
CNC(CC(=O)c1ccc([N+](=O)[O-])cc1)C(Cl)(Cl)Cl (stereo unspecified)	-15	2%	16µM*	?	?	2.7µM*
